Screens deposited in PubChem by Broad Institute.
TRPM1 prom inh = MITF TRPM1 promoter inhibition in SK-MEL-5 cells | SK-MEL-5 TRPM1 promoter luciferase, 24 h | AID 488899 | 330,000 tested, 0.83% active | inhibition, % at 12.5 µM;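 active = mean inhibition across replicates of 60% or more, whatever share of single replicates reaches that level; inconclusive = some that reach 60%, reason not given; inactive = mean inhibition across replicates below 60%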
Wnt bcat act = Wnt/beta-catenin pathway activation. Wnt/beta-catenin reporter cell assay, activator, plate reader. 300,000 tested, 1.2% active. activation, % at 9.35 µM; in the data active = activation above about 30%, passing the limit was not always enough; inconclusive = no clear call, values can overlap the other calls;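 also: 0% = neutral control wells and 100% = positive control wells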
esBAF inh = SWI/SNF esBAF complex inhibition; mouse ES cells, Bmi1-luciferase knock-in reporter, 24 h; 100% = twice the neutral-well signal; reporter increase, % at 12.5 µM; 350,000 tested, 2% active; AID 602393; in the data active = activation above about 40%; inconclusive = no clear call, values can overlap the other calls;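 also: 0% = median of the plate's neutral control wells and 100% = double that signal; a rise in the Bmi1 reporter signal indicates esBAF inhibition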
MITF act = activators of MITF-driven TRPM1 promoter activity in SK-MEL-5 cells | SK-MEL-5 TRPM1-promoter luciferase, 24 h; % of positive control, neutral wells = 0 | activation, % at 12.5 µM | 300,000 tested, 0.75% active;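 active = mean activation of at least 80% with every replicate also reaching 80%; inconclusive = mean reaches 80% but some replicate falls short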;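 also: 0% = neutral control wells and 100% = parthenolide positive control wells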
Statin myotox sup = suppressors of simvastatin-induced myotoxicity in C2C12 myotubes; ATP luminescence, 48 h; scaled: DMSO 0, geranylgeraniol control 100; rescue of ATP level, % at 7.49 µM; 330,000 tested, 0.78% active; AID 602340;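 active = mean ATP rescue above about 67%, or every replicate alone reaching that limit, limit read from the data, passing the limit was not always enough; inconclusive = no clear call, values can overlap the other calls; inactive = mean under the limit and some replicate under it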;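 also: myotubes were challenged with 10 µM simvastatin during compound exposure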
LMP1 NFkB inh = reduces LMP1-driven NF-kappaB luciferase signal. inhibition, % at 12.5 µM. LMP1-induced NF-kappaB luciferase reporter cells, luminescence. AID 504558. 350,000 tested, 0.69% active; in the data active = inhibition above about 41%; inconclusive = no clear call, values can overlap the other calls;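 also: 0% = neutral control wells and 100% = reference inhibitor control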
* marks the source's active call; other numbers are inactive results; ? = inconclusive; / = no result given. Only some compounds are listed: those with a hit (about 4% of all), similar ones and a draw of the others.

SMILES | TRPM1 prom inh | Wnt bcat act | esBAF inh | MITF act | Statin myotox sup | LMP1 NFkB inh
O=C1C=C(c2cccc(Cl)c2O)C[C@@H](c2ccc3c(c2)OCO3)C1 | -3.0 | -1.2 | 5.3 | 5.6 | 15.8 | -15.4
CN1CCN(C(=O)C2CCCN(S(=O)(=O)c3ccc(F)cc3)C2)CC1 (stereo not given) | -1.1 | -1.7 | / | -4.2 | / | -1.1
CCN(CC)c1ccc(/C=N/NC(=O)c2cccc(S(=O)(=O)N3CCOCC3)c2)c(O)c1 | 82.3* | 21.5 | -50.2 | -81.5 | -14.4 | 55.5*
O=C(CSc1nnc(-c2ccco2)n1Cc1ccccc1)c1ccccc1 | -82.3 | / | 44.5* | 91.2* | 41.0 | -27.8
Cc1ccc(C2Nc3ccccc3NC3=C2C(=O)CC(C)(C)C3)c(O)c1 (stereo not given) | 7.3 | -0.1 | -0.4 | -4.1 | 12.7 | -1.8
O=C(OCc1c(Cl)cccc1Cl)c1ccccn1 | -9.3 | / | 5.0 | 13.6 | 34.6 | 5.8
C[C@@H]1CN([C@H](C)CO)C(=O)c2cc(NC(=O)CCC(F)(F)F)ccc2O[C@@H](C)CCCCO[C@@H]1CN(C)Cc1ccc(C(F)(F)F)cc1 | / | / | -4.7 | / | 125.2* | /
CC(=O)c1sc(Nc2nc3cc4c(cc3s2)OCO4)nc1C | 1.6 | ? | / | 3.1 | / | -18.4
CN=c1scc(-c2ccc(F)cc2)n1/N=C/c1ccc(O)c(O)c1 | 68.4* | -7.7 | / | -67.8 | / | 8.7
Cc1cc(-n2c(C)cc(C(=O)CN3C(=O)C(=O)N(C)C3=O)c2C)no1 | 1.9 | -3.6 | 6.1 | -1.8 | -9.7 | 6.4
COc1cc2ccccc2cc1C(=O)Nc1ccccc1Cl | -43.2 | 45.1* | ? | 36.5 | -33.7 | -39.2
COc1ccc(N(CC(=O)Nc2cccc(SC)c2)S(C)(=O)=O)cc1 | -26.3 | / | 45.3* | 28.7 | 19.3 | -8.8
O=C(Nc1ccccc1)c1nc[nH]c1C(=O)N1CCc2ccccc2C1 | 3.5 | 0.5 | -3.8 | -3.2 | 16.5 | 2.3
CC(C)C#Cc1ccc([C@@H]2[C@@H](CO)N(C(=O)c3ccccn3)[C@H]2C#N)cc1 | / | / | 1.5 | / | 9.2 | /
O=C(c1cc(COc2c(F)cccc2F)on1)N1C[C@H]2CC[C@H]1C2 | -70.1 | 33.7* | 92.1* | 70.5 | 1.5 | -32.6
c1ccc2[nH]c(CSc3nnc(-c4ccncc4)o3)nc2c1 | 18.5 | -5.4 | -25.4 | -16.5 | 85.0* | 0.9
O=S(=O)(c1ccc(NC(=S)NCc2cccnc2)cc1)N1CCCCC1 | 8.1 | 46.6* | / | / | / | -39.3
COc1ccc(S(=O)(=O)Nc2ccc3c(c2)C(=O)N([C@@H](C)CO)C[C@H](C)[C@@H](CN(C)S(=O)(=O)c2cn(C)cn2)O3)cc1 | / | / | 1.8 | / | -2.5 | /
Cc1cccc(NC(=O)CNC(=O)CN2CCN(C)CC2)c1C | -2.7 | 9.7 | -0.4 | 7.2 | -0.8 | 1.9
O=C(CSc1nnc(C2CCCCC2)o1)N1CCCCC1 | -28.3 | 16.5 | 12.0 | / | 0.8 | -0.8
Cc1cccc(NC(=O)CCCc2ccccc2)c1 | -73.5 | 17.4 | 63.3* | / | -0.5 | -32.3
CN1CCc2c(sc3c2C(=O)NC(c2cccc(OC(=O)c4cccs4)c2)N3)C1 (stereo not given) | / | 13.8 | 42.4* | / | -34.8 | -14.4
Cc1ccc(C(=O)c2nocc2C(=O)c2cccs2)cc1 | -9.2 | -1.6 | -3.7 | 5.1 | 0.2 | -1.6
CCSc1nnc(NC(=O)c2cc3c(s2)CCCC3)s1 | -107.3 | / | 54.4* | 105.4* | 2.5 | -12.3
Nc1ccc(C(=O)Nc2ccc3nc(-c4cccnc4)[nH]c3c2)cc1 | -4.7 | / | -5.4 | 4.2 | -10.7 | -1.0
SMILES | TRPM1 prom inh | Wnt bcat act | esBAF inh | MITF act | Statin myotox sup | LMP1 NFkB inh
CCOC(=O)c1csc(NC(=O)c2cc3ccccc3o2)n1 | -46.8 | 6.3 | 64.2* | 43.7 | -12.7 | -15.4
NS(=O)(=O)c1ccc(CNc2ccc3ccccc3n2)cc1 | -57.7 | 7.5 | 51.5* | / | -8.1 | -11.3
CCOc1ccc(CCNC(=O)c2ccc3nc(CC)c(CC)nc3c2)cc1 | 8.8 | 2.0 | 7.0 | -10.1 | 4.9 | 8.5
COc1ccc(S(=O)(=O)Nc2ccc3c(c2)CC(=O)N([C@@H](C)CO)C[C@@H](C)[C@H](CN(C)Cc2ccc(C(F)(F)F)cc2)O3)cc1 | / | / | 4.4 | / | 75.6* | /
Cc1cccc(C)c1Nc1nnc(SCc2cc([N+](=O)[O-])cc3c2OCOC3)s1 | 2.5 | -1.9 | 8.1 | -1.1 | 243.7* | -12.5
COc1ccc(C(C(=O)NC2CCCC2)N(Cc2ccccc2)C(=O)CNC(=O)c2ccco2)cc1 (stereo not given) | 6.1 | -0.9 | -7.3 | -1.5 | 4.8 | 1.4
CCC(C)Nc1ccc(NC(C)CC)cc1 (stereo not given) | 97.1* | / | -88.3 | -96.5 | -134.9 | 22.5
CCCn1c(=N)n(CC(=O)C(C)(C)C)c2ccccc21 | 2.4 | -2.0 | -0.8 | / | -17.5 | 1.5
CCOC(=O)C1(Cc2cccc(OC)c2)CCCN(S(=O)(=O)CC)C1 (stereo not given) | 6.9 | -0.4 | -7.0 | / | 7.7 | 8.0
CCOC(=O)CN(C(=O)CNC(=O)c1ccco1)C(C(=O)NC1CCCC1)c1ccccc1OCC (stereo not given) | 5.7 | / | -2.5 | -3.3 | -5.5 | -1.1
CCC(Sc1nc2ccccc2s1)C(=O)Nc1cc(C)on1 (stereo not given) | -3.9 | / | 0.3 | 1.2 | 5.4 | -0.2
O=C(NC1CCN(C(=O)N2c3ccccc3Sc3ccccc32)CC1)c1ccccc1F | 5.6 | 1.1 | 14.3 | -6.5 | 75.9* | -10.9
CCC(NC(=O)c1cc(COc2ccc(Cl)cc2OC)on1)c1ccncc1 (stereo not given) | -72.0 | 22.2 | 67.7* | 78.4 | 9.3 | -29.5
COc1cc(C)c(Cl)cc1S(=O)(=O)N1CCCC1 | -1.2 | -1.6 | / | 1.2 | / | -5.8
Cc1ccc(C)c(NC(=S)Nc2cccc3cnccc23)c1 | -18.2 | -0.3 | / | 18.7 | / | 9.0
CCCC(=O)Nc1ccc2c(c1)C(=O)N(C)[C@H]1CC[C@@H](CC(=O)NCCN3CCCCC3)O[C@@H]1CO2 | / | / | 0.7 | / | 16.7 | /
Cc1cc(=O)[nH]c(CN2CCOCC2)n1 | 15.9 | -0.1 | 0.6 | -12.4 | -0.9 | -1.2
COc1ccc(C(=O)c2sc(Nc3ccccc3)nc2N)cc1OC | -33.2 | 6.4 | -30.9 | 38.9 | -4.4 | 7.9
COc1ccc2sc(NCc3ccccc3)nc2c1 | -110.2 | 33.0* | 98.9* | 111.0* | -1.6 | -26.0
COc1cccc(C(=O)Nc2cccc(-c3ccc(N4CCOCC4)nn3)c2)c1OC | -85.6 | 28.2 | 19.8 | ? | -32.2 | -5.5
Cc1csc(N/N=C/c2ccc([N+](=O)[O-])cc2)n1 | -69.2 | 11.8 | 52.6* | / | -8.9 | -30.1
CC(C)c1ccc(C(O)Cc2nc3ccccc3n2C)cc1 (stereo not given) | -8.0 | 7.4 | / | / | / | -6.2
O=C(Nc1cccc2cccnc12)c1ccccc1Cl | / | 11.4 | 25.2 | / | 8.2 | /
COc1ccc(-n2c(C)cc(C(=O)CCl)c2C)cc1 | 95.4* | -0.8 | 3.3 | -94.0 | 4.7 | 22.4
FC(F)(F)c1nc2ccccc2n2c(-c3ccc(Cl)cc3)nnc12 | 76.2* | / | / | -74.0 | / | 52.9*
O=C(CSc1ccc(-c2ccccn2)nn1)c1ccc(F)cc1 | 11.5 | 3.6 | / | -4.8 | / | 6.9
